Reference: PubChem BioAssay (NCI)
About 83,000 compounds went through this panel and 20% of them were active in at least one assay; those are over-represented in the sample as a whole.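 48-hour exposure, single concentration, 96-well plates; percent growth endpoint where 0 means no net growth. Active: below 10.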 Unmarked numbers belong to inactive results. Active and inactive are the calls of the source.

How the values were obtained:
Experiment in all cases: NCI-60 one-dose screen, 48 h (100 = growth as untreated, 0 = no growth, -100 = all killed)
Details in all cases: 10 µM
SR leukemia = tested on: SR leukemia
RPMI-8226 leukemia = tested on: RPMI-8226 leukemia
OVCAR-8 ovarian = tested on: OVCAR-8 ovarian
OVCAR-5 ovarian = tested on: OVCAR-5 ovarian
OVCAR-4 ovarian = tested on: OVCAR-4 ovarian
SK-OV-3 ovarian = tested on: SK-OV-3 ovarian
IGROV1 ovarian = tested on: IGROV1 ovarian
OVCAR-3 ovarian = tested on: OVCAR-3 ovarian
HS 578T breast = tested on: HS 578T breast
NCI/ADR-RES ovarian = tested on: NCI/ADR-RES ovarian
T-47D breast = tested on: T-47D breast
BT-549 breast = tested on: BT-549 breast
MDA-MB-435 melanoma = tested on: MDA-MB-435 melanoma
SW-620 colon = tested on: SW-620 colon
MCF7 breast = tested on: MCF7 breast
HCT-116 colon = tested on: HCT-116 colon
HCC-2998 colon = tested on: HCC-2998 colon
KM12 colon = tested on: KM12 colon

| Structure (SMILES) | growth (SR leukemia) | growth (RPMI-8226 leukemia) | growth (OVCAR-8 ovarian) | growth (OVCAR-5 ovarian) | growth (OVCAR-4 ovarian) | growth (SK-OV-3 ovarian) | growth (IGROV1 ovarian) | growth (OVCAR-3 ovarian) | growth (HS 578T breast) | growth (NCI/ADR-RES ovarian) | growth (T-47D breast) | growth (BT-549 breast) | growth (MDA-MB-435 melanoma) | growth (SW-620 colon) | growth (MCF7 breast) | growth (HCT-116 colon) | growth (HCC-2998 colon) | growth (KM12 colon) |
| --- | --- | --- | --- | --- | --- | --- | --- | --- | --- | --- | --- | --- | --- | --- | --- | --- | --- | --- |
| CNC(=O)c1c(I)c(NC(C)=O)c(I)c(C(=O)O)c1I | 104% | 110% | 103% | 113% | 111% | 104% | 115% | 111% | 110% | 103% | 117% | 113% | 103% | 102% | 108% | 121% | 106% | 109% |
| CC(=O)N[C@H](C(=O)N[C@@H](CCCNC(=N)N)C(=O)N[C@@H](CCCCN)C(=O)N[C@@H](CCCNC(=N)N)C(=O)N[C@]1(C)CCCCCC/C=C\CCC[C@@](C)(C(=O)N[C@@H](CCCNC(=N)N)C(=O)N[C@@H](CCC(=O)O)C(=O)N[C@@H](CC(C)C)C(=O)N[C@H](C(=O)N[C@@H](CCC(=O)O)C(N)=O)C(C)C)NC(=O)[C@H](CCC(N)=O)NC(=O)[C@H](CC(C)C)NC(=O)[C@H](CC(C)C)NC(=O)[C@H](CCCNC(=N)N)NC(=O)[C@H](CCCNC(=N)N)NC(=O)[C@H](CC(C)C)NC1=O)C(C)C | 15.4% | 20.9% | -15.5% (active) | 38.3% | 39.6% | 53.1% | 58.8% | -38.9% (active) | -33.9% (active) | 7.03% (active) | -35.7% (active) | -46% (active) | 7.66% (active) | 25.9% | -41.7% (active) | 11.6% | 24.8% | -16.9% (active) |
| COc1cc(/C=C/c2cc(/C=C/c3ccc(O)c(OC)c3)[nH]c(=O)n2)ccc1O | 27.2% | 62.5% | 58.7% | 102% | 54% | 71.6% | 93.1% | 59.3% | 53.9% | 90.7% | 59.1% | 55% | 56.9% | 43.6% | 52.1% | 34.7% | 71% | 29.3% |
| CCCc1cn(CC(=O)Nc2nc3ccccc3s2)nn1 | 110% | 112% | 100% | 98.6% | 109% | 110% | 97.3% | 107% | 101% | 107% | 102% | 103% | 105% | 99.9% | 100% | 101% | 116% | 109% |
| COc1cc(/C=C/c2cc(/C=C/c3ccc(O)c(OC)c3)nc(N)n2)ccc1O | -7.94% (active) | 2.88% (active) | 9.33% (active) | 5.83% (active) | 18.3% | -17.4% (active) | 3.42% (active) | -7.57% (active) | -0.999% (active) | 39.3% | 1.57% (active) | -24.4% (active) | -8.12% (active) | 1.86% (active) | 7.59% (active) | 0.331% (active) | 0.932% (active) | -29.3% (active) |
| CCN(CCCNc1cc2c(c(N)c1S(=O)(=O)O)C(=O)c1ccccc1C2=O)c1ccccc1 | 118% | 101% | 96.4% | 107% | 109% | 100% | 114% | 111% | 93.5% | 99.8% | 93.1% | 89.2% | 106% | 113% | 107% | 90% | 108% | 107% |
| O=C(CN(C1CCCCC1)C1CCCCC1)Nc1ccc(S(=O)(=O)c2ccc(NC(=O)CN(C3CCCCC3)C3CCCCC3)cc2)cc1 | -51.4% (active) | -66.9% (active) | 3.23% (active) | -54.8% (active) | -72.6% (active) | 76.6% | -52.3% (active) | -85.2% (active) | 33.9% | 4.04% (active) | -38.1% (active) | -85.3% (active) | -39.5% (active) | -48.4% (active) | -40.7% (active) | -86.3% (active) | -37.4% (active) | -28.6% (active) |
| O=C(N/N=C/c1ccc(Cl)cc1)c1ccc(Cc2n[nH]c(=O)c3cccnc23)cc1 | 135% | 117% | 100% | 99.7% | 106% | 103% | 102% | 106% | 108% | 101% | 99.4% | 100% | 95.5% | 113% | 95.8% | 94.5% | 89.8% | 108% |
| COc1cc2c(Nc3ccc(-c4ccc(N)cc4)cc3)ncnc2c(OC)c1OC | 31.8% | 39.5% | 41.2% | 40.1% | 51.4% | 36.1% | 22.5% | 41.4% | 70.6% | 48.9% | 83% | 85.5% | 7.13% (active) | 14.4% | 36.1% | 58.3% | 4.99% (active) | 3.42% (active) |
| COc1ccc(C(c2ccc(OCCN(C)C)cc2)c2cc3ccccc3c3ccccc23)cc1 (stereo unspecified) | -30.6% (active) | 13.2% | 70.2% | 79.3% | 77.9% | 106% | 61.7% | 62.6% | 75.1% | 68.1% | 21.8% | 93% | -25.4% (active) | -46.6% (active) | 2.13% (active) | -75% (active) | -19.7% (active) | 19.3% |
| COc1cc(/C=C/c2cc(/C=C/c3ccc(O)c(OC)c3)n(C(=O)Nc3ccc(C)cc3)n2)ccc1O | -14.7% (active) | -14.5% (active) | -2.98% (active) | 20.5% | 16.1% | -29.1% (active) | 4.76% (active) | -34.1% (active) | -16% (active) | 20.5% | 5.65% (active) | -23% (active) | -1.64% (active) | 8.12% (active) | 6.3% (active) | 1.6% (active) | 2.19% (active) | -1.13% (active) |
| Brc1ccc2c(c1)-c1ccccc1C1=NCCN12 | -0.353% (active) | 1.99% (active) | -11.3% (active) | -8.25% (active) | 0.91% (active) | -3.44% (active) | 27.1% | -32.7% (active) | 37% | -18% (active) | -0.518% (active) | 11% | 1.68% (active) | -34.3% (active) | -5.53% (active) | -12.6% (active) | 13.5% | 10.9% |
| COc1ccc(/C(C#N)=C/c2cccc(OC)c2OC)cc1 | 41.2% | 91.1% | 96% | 97.7% | 98.8% | 96.2% | 80.6% | 94.2% | 91.6% | 53.3% | 80.7% | 78.1% | 9.46% (active) | 65.2% | 66% | 89.7% | 78.4% | 56.7% |
| CN1CCN(C2=Nc3ccccc3Oc3ccc(Cl)cc32)CC1 | 76.9% | 99.5% | 107% | 96.1% | 84.3% | 117% | 97.2% | 104% | 104% | 98% | 81.3% | 111% | 96.9% | 96.2% | 97.4% | 92.4% | 116% | 102% |
| CCOC(=O)c1cc(C(=O)c2cc(OC)c(OC)c(OC)c2)n2nc(C)ccc12 | 23% | 18% | 25.4% | 64.9% | 51.8% | 24.1% | 39.8% | 12.5% | 55.9% | 20.9% | 93.6% | 47.5% | 3.24% (active) | 26.7% | 21.6% | 14.7% | 25.9% | 28% |
| O=C(N/N=C/c1ccc([N+](=O)[O-])cc1)c1ccccc1Nc1cccc(C(F)(F)F)c1 | 104% | 90.4% | 95.8% | 98.6% | 98.2% | 103% | 67.3% | 103% | 7.5% (active) | 91.4% | 95.1% | 77.8% | 103% | 102% | 111% | 53.9% | 99.5% | 141% |
| COc1cc(-c2nn(-c3cccc(NC(=O)CCN4CCN(c5ccccc5)CC4)c3)cc2-c2ccncc2)ccc1Cl | 4.54% (active) | 20.6% | 22.6% | 47.5% | 34% | 26.7% | 32.7% | 16.2% | 31.8% | 21% | 17.5% | 12.6% | 16.8% | 24.5% | 12.6% | 11.8% | 28.5% | 13.3% |
